Experimental data reported in ChEMBL document CHEMBL2218924, “A broad activity screen in support of a chemogenomic map for kinase signalling research and drug discovery” (Biochem J, 2013).

Legend:
[1] = biological target: T1, Serine/threonine-protein kinase Sgk3 (Homo sapiens) (UniProt Q96BR1); conditions: at 1 µM
T1 sequence (whole entry): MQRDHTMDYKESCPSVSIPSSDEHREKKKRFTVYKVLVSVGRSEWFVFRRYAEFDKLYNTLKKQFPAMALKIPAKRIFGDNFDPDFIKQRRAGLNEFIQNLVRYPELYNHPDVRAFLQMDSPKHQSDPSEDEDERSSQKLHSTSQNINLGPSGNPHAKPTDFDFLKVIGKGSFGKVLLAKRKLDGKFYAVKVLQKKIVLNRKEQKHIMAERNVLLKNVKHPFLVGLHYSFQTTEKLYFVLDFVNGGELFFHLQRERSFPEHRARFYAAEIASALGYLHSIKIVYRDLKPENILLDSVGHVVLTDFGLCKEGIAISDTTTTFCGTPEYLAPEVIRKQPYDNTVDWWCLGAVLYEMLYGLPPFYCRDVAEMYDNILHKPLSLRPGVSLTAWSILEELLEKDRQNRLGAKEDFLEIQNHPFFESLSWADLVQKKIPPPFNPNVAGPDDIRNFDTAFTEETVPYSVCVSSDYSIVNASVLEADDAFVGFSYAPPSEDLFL

[2] = biological target: SRSF protein kinase 1 (Homo sapiens) (UniProt Q96SB4); conditions: at 1 µM
[3] = biological target: SRSF protein kinase 1 (Homo sapiens) (UniProt Q96SB4); conditions: at 10 µM
[4] = biological target: SRSF protein kinase 2 (Homo sapiens) (UniProt P78362); conditions: at 10 µM
[5] = biological target: Serine/threonine-protein kinase 33 (Homo sapiens) (UniProt Q9BYT3); conditions: at 1 µM
[6] = biological target: Serine/threonine-protein kinase 33 (Homo sapiens) (UniProt Q9BYT3); conditions: at 10 µM
[7] = biological target: Serine/threonine-protein kinase PLK2 (Homo sapiens) (UniProt Q9NYY3); conditions: at 1 µM
[8] = biological target: Serine/threonine-protein kinase PLK2 (Homo sapiens) (UniProt Q9NYY3); conditions: at 10 µM
[9] = biological target: T1, Serine/threonine-protein kinase Sgk3 (Homo sapiens); conditions: at 10 µM
[10] = biological target: Serine/threonine-protein kinase SIK1 (Homo sapiens) (UniProt P57059); conditions: at 1 µM
[11] = biological target: Serine/threonine-protein kinase SIK1 (Homo sapiens) (UniProt P57059); conditions: at 10 µM
[12] = biological target: SRSF protein kinase 2 (Homo sapiens) (UniProt P78362); conditions: at 1 µM
[13] = biological target: Tyrosine-protein kinase SYK (Homo sapiens) (UniProt P43405); conditions: at 1 µM
[14] = biological target: Tyrosine-protein kinase SYK (Homo sapiens) (UniProt P43405); conditions: at 10 µM
[15] = biological target: T2, Mitogen-activated protein kinase kinase kinase 7 (Homo sapiens) (UniProt O43318); conditions: at 1 µM
T2 sequence (whole entry): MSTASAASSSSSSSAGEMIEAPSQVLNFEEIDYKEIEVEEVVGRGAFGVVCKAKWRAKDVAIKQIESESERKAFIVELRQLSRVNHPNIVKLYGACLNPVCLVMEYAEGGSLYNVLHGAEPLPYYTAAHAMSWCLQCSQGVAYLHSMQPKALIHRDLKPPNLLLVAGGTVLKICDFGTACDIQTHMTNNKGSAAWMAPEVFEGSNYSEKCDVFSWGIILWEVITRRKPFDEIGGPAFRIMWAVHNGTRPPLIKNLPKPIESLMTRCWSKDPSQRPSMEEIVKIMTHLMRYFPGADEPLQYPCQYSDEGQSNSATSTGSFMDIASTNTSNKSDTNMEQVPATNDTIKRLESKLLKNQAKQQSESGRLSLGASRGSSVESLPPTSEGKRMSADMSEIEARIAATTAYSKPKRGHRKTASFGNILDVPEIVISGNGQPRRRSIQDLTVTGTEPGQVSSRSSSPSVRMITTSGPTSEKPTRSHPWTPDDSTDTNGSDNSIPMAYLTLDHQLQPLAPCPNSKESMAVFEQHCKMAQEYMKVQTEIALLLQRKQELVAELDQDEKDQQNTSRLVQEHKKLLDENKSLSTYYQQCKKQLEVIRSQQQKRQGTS

[16] = biological target: T2, Mitogen-activated protein kinase kinase kinase 7 (Homo sapiens); conditions: at 10 µM
[17] = biological target: T3, Serine/threonine-protein kinase TAO1 (Homo sapiens) (UniProt Q7L7X3); conditions: at 1 µM
T3 sequence (whole entry): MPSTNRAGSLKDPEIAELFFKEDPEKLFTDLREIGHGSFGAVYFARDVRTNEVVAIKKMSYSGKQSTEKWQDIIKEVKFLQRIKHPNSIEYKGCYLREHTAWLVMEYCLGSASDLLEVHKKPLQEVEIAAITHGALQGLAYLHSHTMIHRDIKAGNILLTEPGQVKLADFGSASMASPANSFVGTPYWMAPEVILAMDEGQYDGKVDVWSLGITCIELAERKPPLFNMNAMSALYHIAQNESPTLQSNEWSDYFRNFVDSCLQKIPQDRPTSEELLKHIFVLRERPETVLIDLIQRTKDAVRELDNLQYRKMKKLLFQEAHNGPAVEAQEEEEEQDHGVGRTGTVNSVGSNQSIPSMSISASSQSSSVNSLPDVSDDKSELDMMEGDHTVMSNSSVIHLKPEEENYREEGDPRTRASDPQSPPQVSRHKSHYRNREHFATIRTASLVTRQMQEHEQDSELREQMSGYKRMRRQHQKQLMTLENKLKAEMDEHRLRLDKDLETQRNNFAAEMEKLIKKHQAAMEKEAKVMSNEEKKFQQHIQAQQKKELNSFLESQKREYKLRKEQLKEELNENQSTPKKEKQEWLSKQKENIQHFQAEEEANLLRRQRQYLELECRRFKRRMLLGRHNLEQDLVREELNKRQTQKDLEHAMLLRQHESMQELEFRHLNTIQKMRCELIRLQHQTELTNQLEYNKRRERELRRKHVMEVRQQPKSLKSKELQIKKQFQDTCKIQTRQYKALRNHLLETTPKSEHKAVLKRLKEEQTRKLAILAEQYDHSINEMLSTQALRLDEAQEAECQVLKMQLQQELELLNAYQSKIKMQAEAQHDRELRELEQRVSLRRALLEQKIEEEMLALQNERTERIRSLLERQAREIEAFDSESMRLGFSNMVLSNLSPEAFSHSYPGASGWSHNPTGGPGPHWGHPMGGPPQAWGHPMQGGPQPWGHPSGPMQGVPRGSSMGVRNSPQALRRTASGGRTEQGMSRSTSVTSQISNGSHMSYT

[18] = biological target: T3, Serine/threonine-protein kinase TAO1 (Homo sapiens); conditions: at 10 µM

SRSF protein kinase 2 (Homo sapiens), sequence (P78362 whole entry, looked up): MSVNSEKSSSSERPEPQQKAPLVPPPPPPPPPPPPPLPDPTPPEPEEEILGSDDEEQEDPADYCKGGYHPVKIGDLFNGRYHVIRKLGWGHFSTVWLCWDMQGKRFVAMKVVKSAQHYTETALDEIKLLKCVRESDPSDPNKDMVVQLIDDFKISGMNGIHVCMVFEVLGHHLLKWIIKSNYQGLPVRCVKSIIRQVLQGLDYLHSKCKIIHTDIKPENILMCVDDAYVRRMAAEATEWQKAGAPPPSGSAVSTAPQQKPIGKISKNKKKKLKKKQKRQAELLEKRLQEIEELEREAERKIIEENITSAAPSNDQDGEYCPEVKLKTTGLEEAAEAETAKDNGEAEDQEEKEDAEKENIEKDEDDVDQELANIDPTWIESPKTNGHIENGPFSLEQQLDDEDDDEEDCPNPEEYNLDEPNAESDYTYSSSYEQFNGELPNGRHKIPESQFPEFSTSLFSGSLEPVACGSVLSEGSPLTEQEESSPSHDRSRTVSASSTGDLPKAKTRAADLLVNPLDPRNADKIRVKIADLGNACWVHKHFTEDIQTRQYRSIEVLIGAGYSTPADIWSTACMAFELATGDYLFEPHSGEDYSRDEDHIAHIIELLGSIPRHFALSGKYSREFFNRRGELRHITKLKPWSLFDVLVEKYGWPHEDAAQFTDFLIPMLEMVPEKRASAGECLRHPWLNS
Serine/threonine-protein kinase SIK1 (Homo sapiens), sequence (P57059 whole entry): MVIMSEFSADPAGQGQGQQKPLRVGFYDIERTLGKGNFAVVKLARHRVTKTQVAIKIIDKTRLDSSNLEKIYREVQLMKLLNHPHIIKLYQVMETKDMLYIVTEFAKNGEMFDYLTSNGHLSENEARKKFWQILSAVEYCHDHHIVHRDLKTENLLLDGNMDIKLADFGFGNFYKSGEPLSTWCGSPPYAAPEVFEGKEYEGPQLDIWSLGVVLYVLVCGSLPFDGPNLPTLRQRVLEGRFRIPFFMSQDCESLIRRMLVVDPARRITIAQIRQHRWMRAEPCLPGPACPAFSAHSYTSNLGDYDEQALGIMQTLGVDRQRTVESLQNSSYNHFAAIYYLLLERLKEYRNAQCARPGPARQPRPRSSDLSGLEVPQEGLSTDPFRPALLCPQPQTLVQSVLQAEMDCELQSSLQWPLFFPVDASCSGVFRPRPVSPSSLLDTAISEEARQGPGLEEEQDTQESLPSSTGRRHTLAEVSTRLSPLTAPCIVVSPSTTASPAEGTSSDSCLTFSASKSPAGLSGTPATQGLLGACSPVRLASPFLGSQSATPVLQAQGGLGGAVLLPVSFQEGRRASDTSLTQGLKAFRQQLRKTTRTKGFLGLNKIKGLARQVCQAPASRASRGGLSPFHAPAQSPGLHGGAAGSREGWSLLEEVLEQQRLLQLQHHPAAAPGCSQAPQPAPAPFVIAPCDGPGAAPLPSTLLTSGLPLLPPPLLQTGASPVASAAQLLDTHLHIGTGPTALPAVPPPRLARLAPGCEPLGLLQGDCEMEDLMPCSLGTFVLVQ
Serine/threonine-protein kinase PLK2 (Homo sapiens), sequence (Q9NYY3 whole entry, looked up): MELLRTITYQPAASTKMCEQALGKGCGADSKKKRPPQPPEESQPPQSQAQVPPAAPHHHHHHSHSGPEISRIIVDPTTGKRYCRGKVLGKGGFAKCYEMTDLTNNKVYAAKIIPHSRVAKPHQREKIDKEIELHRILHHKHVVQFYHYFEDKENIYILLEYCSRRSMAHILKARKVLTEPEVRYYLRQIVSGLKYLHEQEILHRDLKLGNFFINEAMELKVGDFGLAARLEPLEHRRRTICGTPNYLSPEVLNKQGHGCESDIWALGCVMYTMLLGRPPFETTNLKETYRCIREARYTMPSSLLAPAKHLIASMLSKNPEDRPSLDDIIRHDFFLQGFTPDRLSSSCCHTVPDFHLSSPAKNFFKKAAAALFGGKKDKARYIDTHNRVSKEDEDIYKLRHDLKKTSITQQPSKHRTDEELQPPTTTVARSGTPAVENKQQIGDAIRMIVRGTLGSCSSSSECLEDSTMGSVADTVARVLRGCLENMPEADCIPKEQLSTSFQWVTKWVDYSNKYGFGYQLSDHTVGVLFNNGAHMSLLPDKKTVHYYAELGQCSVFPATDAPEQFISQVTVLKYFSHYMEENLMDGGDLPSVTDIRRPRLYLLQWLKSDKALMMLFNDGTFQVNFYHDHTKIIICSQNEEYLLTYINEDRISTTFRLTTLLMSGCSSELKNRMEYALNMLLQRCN
Serine/threonine-protein kinase 33 (Homo sapiens), sequence (Q9BYT3 whole entry, looked up): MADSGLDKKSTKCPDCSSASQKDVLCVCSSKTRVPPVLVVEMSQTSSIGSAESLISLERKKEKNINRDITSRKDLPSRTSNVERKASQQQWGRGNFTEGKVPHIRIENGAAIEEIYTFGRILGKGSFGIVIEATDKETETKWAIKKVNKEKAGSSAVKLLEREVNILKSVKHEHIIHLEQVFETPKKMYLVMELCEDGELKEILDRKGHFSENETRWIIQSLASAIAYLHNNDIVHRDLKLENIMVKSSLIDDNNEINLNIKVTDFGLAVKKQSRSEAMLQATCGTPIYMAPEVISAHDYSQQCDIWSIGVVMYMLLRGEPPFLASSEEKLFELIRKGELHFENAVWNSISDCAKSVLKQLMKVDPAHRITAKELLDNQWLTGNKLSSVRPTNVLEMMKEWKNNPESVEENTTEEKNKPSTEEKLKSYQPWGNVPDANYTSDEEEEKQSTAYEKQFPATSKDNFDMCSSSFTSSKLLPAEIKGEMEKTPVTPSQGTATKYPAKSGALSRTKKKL
SRSF protein kinase 1 (Homo sapiens), sequence (Q96SB4 whole entry): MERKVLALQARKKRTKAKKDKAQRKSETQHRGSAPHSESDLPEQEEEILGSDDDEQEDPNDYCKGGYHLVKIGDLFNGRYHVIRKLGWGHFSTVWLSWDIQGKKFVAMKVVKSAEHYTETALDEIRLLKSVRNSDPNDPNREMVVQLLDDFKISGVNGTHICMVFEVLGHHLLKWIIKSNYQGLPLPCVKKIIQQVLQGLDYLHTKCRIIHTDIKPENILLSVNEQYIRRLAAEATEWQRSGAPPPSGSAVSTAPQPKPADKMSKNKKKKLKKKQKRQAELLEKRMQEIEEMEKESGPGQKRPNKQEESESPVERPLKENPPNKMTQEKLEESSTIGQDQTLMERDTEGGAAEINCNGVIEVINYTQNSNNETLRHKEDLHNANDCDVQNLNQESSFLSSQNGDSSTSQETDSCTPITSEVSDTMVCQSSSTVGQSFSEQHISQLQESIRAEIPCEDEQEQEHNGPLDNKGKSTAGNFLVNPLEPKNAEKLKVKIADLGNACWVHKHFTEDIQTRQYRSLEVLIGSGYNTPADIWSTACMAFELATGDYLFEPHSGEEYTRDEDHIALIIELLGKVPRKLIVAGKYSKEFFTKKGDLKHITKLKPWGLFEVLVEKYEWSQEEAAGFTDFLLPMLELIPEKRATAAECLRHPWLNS

SMILES: CN(C)CCCn1cc(C2=C(c3c[nH]c4ccccc34)C(=O)NC2=O)c2ccccc21
- residual activity [1]: 101%

SMILES: O=C1c2ccccc2-c2nc3nnnn3nc21
- residual activity [2]: 107%
- residual activity [3]: 111%
- residual activity [4]: 101%
- residual activity [5]: 103%
- residual activity [6]: 100%
- residual activity [7]: 73%
- residual activity [8]: 34%

SMILES: O=C1Nc2cc(Br)ccc2/C1=C1/Nc2ccccc2/C1=N\O
- residual activity [1]: 86%

SMILES: Nc1ncnc2c1cnn2-c1ccccc1
- residual activity [1]: 94%

SMILES: COc1cc(OC)c(/C=C2\C(=O)Nc3ccccc32)c(OC)c1
- residual activity [1]: 92%
- residual activity [9]: 84%
- residual activity [10]: 106%
- residual activity [11]: 93%
- residual activity [12]: 104%
- residual activity [4]: 86%
- residual activity [5]: 92%
- residual activity [6]: 92%
- residual activity [7]: 100%
- residual activity [8]: 92%
- residual activity [13]: 102%
- residual activity [14]: 96%
- residual activity [15]: 92%
- residual activity [16]: 81%
- residual activity [17]: 95%
- residual activity [18]: 83%

SMILES: N#C/C(=C(\N)Sc1ccc(N)cc1)c1ccccc1C(F)(F)F
- residual activity [1]: 102%

SMILES: O=[N+]([O-])c1ccc(-c2nc(-c3ccc(F)cc3)c(-c3ccncc3)[nH]2)cc1
- residual activity [1]: 111%

SMILES: Nc1ccc2ncnc(NCCc3ccc(Oc4ccccc4)cc3)c2c1
- residual activity [1]: 109%

SMILES: CC(=O)O/N=C1\C(=C2\C(=O)Nc3cc(Br)ccc32)Nc2ccccc21
- residual activity [1]: 114%

SMILES: CO[C@H]1[C@@H](OC)C[C@H](C)[C@@H](OC)C2=CC(=O)C=C(NC(=O)/C(C)=C/C=C/[C@H](OC)[C@@H](OC(N)=O)/C(C)=C/[C@@H]1C)C2=O
- residual activity [1]: 95%

SMILES: O=C1NC(=O)/C(=C\c2ccc3nccnc3c2)S1
- residual activity [1]: 114%

SMILES: COc1cc2nccc(Oc3ccc(NC(=S)NC(=O)c4ccccc4C)cc3)c2cc1OC
- residual activity [1]: 97%

SMILES: N/C(=N\[N+](=O)[O-])N/N=C\c1ccc(-c2cccc([N+](=O)[O-])c2)o1
- residual activity [1]: 127%
- residual activity [9]: 81%
- residual activity [12]: 99%
- residual activity [4]: 88%
- residual activity [7]: 99%
- residual activity [8]: 98%
- residual activity [16]: 89%
- residual activity [17]: 91%
- residual activity [18]: 88%

SMILES: COc1cc2ncnc(Nc3ccc(Oc4ccccc4)cc3)c2cc1OC
- residual activity [1]: 110%

SMILES: O=C1Nc2ccc(Cl)cc2/C1=C/c1cc(Cl)c(O)c(Cl)c1
- residual activity [1]: 95%

SMILES: O=C(Nc1cccc(Nc2nccc(Nc3cccc(C(F)(F)F)c3)n2)c1)C1CC1
- residual activity [1]: 126%

SMILES: O=c1c2ccccc2[nH]c(=S)n1CCN1CCC(=C(c2ccc(F)cc2)c2ccc(F)cc2)CC1
- residual activity [1]: 118%

SMILES: CCCCc1c(-c2ccc(OC)cc2)[nH]c2nccnc12
- residual activity [1]: 100%

SMILES: O=C(Nc1cccc(Nc2cc(Nc3cccc(C(F)(F)F)c3)ncn2)c1)C1CC1
- residual activity [1]: 96%

SMILES: CC(C)n1cnc2/c(=N/c3cccc(Cl)c3)nc(NCCO)[nH]c21
- residual activity [1]: 107%

SMILES: Oc1c2ccccc2c2c3c(cccc13)N=N2
- residual activity [1]: 85%

SMILES: Cc1nc(-c2ccccc2)c(-c2ccncc2)o1
- residual activity [1]: 108%

SMILES: Oc1n[nH]c2nnc(-c3c(-c4ccccc4)nn4ccccc34)cc12
- residual activity [1]: 92%

SMILES: CCc1nc(-c2ccc(OC)cc2)[nH]c1-c1ccncc1
- residual activity [1]: 115%
- residual activity [9]: 79%
- residual activity [10]: 139%
- residual activity [12]: 102%
- residual activity [4]: 74%
- residual activity [5]: 105%
- residual activity [6]: 100%
- residual activity [7]: 112%
- residual activity [8]: 100%
- residual activity [13]: 113%
- residual activity [14]: 107%

SMILES: CCOc1cc2ncnc(Nc3cccc(Br)c3)c2cc1OCC
- residual activity [1]: 108%

SMILES: CO[C@H]1C[C@@H]2CC[C@@H](C)[C@@](O)(O2)C(=O)C(=O)N2CCCC[C@H]2C(=O)O[C@H]([C@H](C)C[C@@H]2CC[C@@H](O)[C@H](OC)C2)CC(=O)[C@H](C)/C=C(\C)[C@@H](O)[C@@H](OC)C(=O)[C@H](C)C[C@H](C)/C=C/C=C/C=C/1C
- residual activity [1]: 112%

SMILES: CC(C)n1cnc2c(NCc3ccccc3)nc(NCCCO)nc21
- residual activity [1]: 89%

SMILES: CCCC(=O)Oc1ccc2[nH]c(C(=O)c3cc4ccccc4[nH]3)cc2c1
- residual activity [1]: 94%

SMILES: Cc1cc2ncc(-c3ccccc3)nc2cc1C
- residual activity [1]: 108%

SMILES: COc1cc2ncnc(N3CCN(C(=O)Nc4ccc(Oc5ccccc5)cc4)CC3)c2cc1OC
- residual activity [1]: 104%

SMILES: Oc1ccc(-c2nc(-c3ccc(F)cc3)c(-c3ccncc3)[nH]2)cc1
- residual activity [1]: 109%
